Bioassay records deposited in PubChem BioAssay by several laboratories.
Sampled rows, rich in hits. Any-hit rate of the full collection: about 4.4%.
PfHsp90 yeast 2 – growth inhibition of PfHsp90-expressing yeast, primary screen, antimalarial PfHsp90 inhibitor project, S. cerevisiae, BacTiter-Glo luminescence, single point, set 2; BacTiter-Glo ATP, 48 h; yeast lacking PDR1 and PDR3 efflux regulators; inhibition, % at 9.4 µM; hit rate 0.32% among 310,000;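 active = every replicate shows inhibition above about 80%, whatever the replicate mean, limit read from the data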;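 note: 0% = DMSO neutral controls and 100% = 20 µM radicicol positive controls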
tim23-1 inh – growth inhibitors of tim23-1 mutant yeast, primary screen, luminescence, uHTS. hit rate 1.3% among 330,000. S. cerevisiae tim23-1 growth, BacTiter-Glo luminescence, 24 h. AID 463212, 2010. inhibition, % at 20 µM;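 active = growth inhibition of the mutant yeast at or above 50%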;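 note: temperature-sensitive mutant grown at 25 °C; plate controls were DMSO-treated mutant yeast for no effect and medium wells lacking yeast for full effect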
SUMO Mot1 rescue – yeast Mot1-301 growth rescue at high temperature, primary screen, SUMOylation pathway inhibitor project, S. cerevisiae, ATP luminescence, 38.5C. S. cerevisiae Mot1-301 growth rescue; percent above DMSO median, 100 means doubled. growth rescue, % at 18.8 µM. hit rate 1% among 320,000. AID 2716, 2010;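 active = every valid replicate shows activation above 250% relative to neutral control wells; inactive = the rest, any valid replicate at or below 250%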;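 note: OY570 slx delta 5 strain wells were the positive control but not used for scaling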
TIM10 inh – growth inhibitors of isogenic TIM10 control yeast, primary screen, counter-screen for tim10-1 yeast inhibitor project, luminescence, uHTS; inhibition, % at 10 µM; AID 463195, 2010; hit rate 1.4% among 330,000; S. cerevisiae TIM10 strain growth, BacTiter-Glo luminescence, 24 h;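 active = inhibition of 40% or more at the single tested concentration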;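 note: wild-type TIM10 isogenic control strain grown at permissive 25 °C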
tim10-1 inh – growth inhibitors of tim10-1 mutant yeast, primary screen, luminescence, uHTS | AID 463190, 2010 | inhibition, % at 20 µM | S. cerevisiae tim10-1 ts strain growth, BacTiter-Glo, 24 h | hit rate 2.2% among 330,000;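 active = inhibition of at least 40%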;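 note: mutant grown at 25 °C; 0% = DMSO wells with yeast and 100% = wells holding no yeast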
tim10-1 confirm – growth inhibitors of tim10-1 mutant yeast, confirmation, single concentration, luminescence, S. cerevisiae. hit rate 56% among 7,400. S. cerevisiae tim10-1 ts strain growth, BacTiter-Glo, 24 h. AID 463213, 2010. shares compounds with tim10-1 inh. inhibition, % at 20 µM;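 active = inhibition of yeast growth at or above a set limit in either of two repeat tests at 20 µM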;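 note: tim10-1 mutant grown at permissive 25 °C to find synthetic lethal compounds; 0% = DMSO yeast wells and 100% = medium wells without yeast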
TIM10 conf – growth inhibitors of wild-type TIM10 yeast, confirmation, counter-screen for tim10-1 synthetic lethality project, single concentration, luminescence, S. cerevisiae; shares compounds with TIM10 inh; inhibition, % at 10 µM; S. cerevisiae tim10 strain growth, BacTiter-Glo luminescence, 24 h; hit rate 63% among 4,600;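 active = inhibition of yeast growth at or above a set limit in either of two replicates at 10 µM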;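 note: this counterscreen used the strain with wild-type TIM10; 0% = yeast with DMSO and 100% = medium wells lacking yeast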
tim23-1 confirm – tim23-1 mutant yeast growth inhibitors, confirmation, luminescence, single concentration. shares compounds with tim23-1 inh. S. cerevisiae tim23-1 growth, BacTiter-Glo luminescence, 24 h. inhibition, % at 20 µM. hit rate 83% among 4,400. AID 463218, 2010;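 active = inhibition above about 39% in either of two replicate wells at 20 µM, limit read from the data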;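 note: temperature-sensitive tim23-1 mutant grown at 25 °C; 0% = DMSO wells with yeast and 100% = medium wells without yeast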
* = called active by the depositor; · = not tested or not shown.

SMILES	PfHsp90 yeast 2	tim23-1 inh	SUMO Mot1 rescue	TIM10 inh	tim10-1 inh	tim10-1 confirm	TIM10 conf	others
C/C(=N\NC(=O)c1ccc(CN2CCc3ccccc3C2)cc1)c1ccccc1O	21	74*	-7	45*	47*	29	48*	tim23-1 confirm=79*
O=C(CS(=O)c1ccc(C(F)(F)F)cc1[N+](=O)[O-])Oc1ccccc1 (centres undefined)	-9	72*	214	70*	50*	57*	46*	tim23-1 confirm=75*
CCSC1(SCC)N=C(N)C2(C#N)C(c3ccccc3)NC3=C(CCC3)C12C#N (centres undefined)	22	-11	8	-36	-7	·	·
COc1ccc(-n2cccc2/C=C/[N+](=O)[O-])cc1	-14	83*	4	59*	62*	53*	-9	tim23-1 confirm=73*
COc1ccc(/C=N\NC(=S)SCN2C(=O)C3CCC(C)(C2=O)C3(C)C)cc1 (centres undefined)	-41	52*	7	52*	49*	40*	-8	tim23-1 confirm=51*
CCc1nn(-c2ccccc2)c(N)c1-c1ccc(OC)c(OC)c1	·	13	16	-3	24	·	·
O=S(=O)(c1cccc(-c2nc3ccccc3s2)c1)N1CCOCC1	·	53*	19	43*	41*	40*	30*	tim23-1 confirm=40*
CN1CCN(C(c2ccc(Cl)cc2)c2cc(Cl)c3cccnc3c2O)CC1 (centres undefined)	106*	59*	33	3	40*	24	·	tim23-1 confirm=71*
COc1ccc(C2=NOC(C(=O)N3CCN(C(=O)c4ccco4)CC3)C2)cc1OC (centres undefined)	3	-4	15	8	-10	·	·
COc1cccc(C(=O)Nc2nc3ccccc3[nH]2)c1	17	6	62	5	-12	·	·
COc1ccc(S(=O)(=O)Nc2cc(SCC(=O)O)c(O)c3ccccc23)cc1	10	58*	21	33	44*	28	·	tim23-1 confirm=-17
Cc1c(C#N)c(N=CN(C)C)c(C(=O)c2ccc(Br)cc2)n1-c1ccccc1	22	56*	-5	42*	41*	25	22	tim23-1 confirm=35
O=C(CCNS(=O)(=O)c1ccc(Br)cc1)N1CCN(c2ccccc2O)CC1	12	-1	5	-12	-1	·	·
COc1cc(/C=C2/C(C)=C(C#N)c3nc(N)c(C#N)c(C)c32)ccc1OCC(=O)O	-9	43	-13	42*	41*	23	32*
NC(=O)c1cc(Cc2ccccc2)sc1NC(=O)c1ccco1	-31	60*	-6	40*	50*	48*	28	tim23-1 confirm=73*
CCC(C)Nc1nc(N)c([N+](=O)[O-])c(Nc2ccccc2OC)n1 (centres undefined)	-80	53*	0	23	43*	17	·	tim23-1 confirm=49*
CCN(CC)C(=S)SSC(=S)N(CC)CC	107*	64*	131	50*	88*	99*	100*	tim23-1 confirm=99*
CCOC(=O)Cc1csc(NC(=S)NC(=O)c2cc(OC)cc(OC)c2)n1	5	1	335	6	16	·	·
COc1ccccc1C(=O)Oc1cc(N)n(S(=O)(=O)c2ccc(C)cc2)n1	-1	28	-8	38	36	·	·
O=C(c1cc(COc2ccc(F)cc2Cl)on1)N1CCCCCCC1	5	51*	23	14	41*	16	·	tim23-1 confirm=42*
CCC(=O)N1CCc2cc(Br)cc(S(=O)(=O)N3CCC(C(=O)NC(C)C)CC3)c21	1	-2	7	9	5	·	·
CC(O)c1nc2ccc(C(=O)O)cc2[nH]1 (centres undefined)	10	-7	11	-11	10	·	·
Cc1ccnc(Nc2nc(-c3sc(C)nc3C)cs2)c1	5	82*	14	39	48*	25	·	tim23-1 confirm=58*
NC(=O)CSc1nnc(-c2cccc(S(=O)(=O)N3CCOCC3)c2)n1C1CCCCCC1	·	-1	-8	9	-8	·	·
O=C(Nc1cc(Cl)cc(Cl)c1)c1cccc(OC(F)F)c1	·	85*	24	68*	79*	79*	66*	tim23-1 confirm=72*
SMILES	PfHsp90 yeast 2	tim23-1 inh	SUMO Mot1 rescue	TIM10 inh	tim10-1 inh	tim10-1 confirm	TIM10 conf	others
CC(=O)N(C(C)=O)N1C(=O)/C(=C/c2ccc(Cl)cc2)SC1=S	114*	75*	180	57*	64*	58*	80*	tim23-1 confirm=39*
Cc1nnc(N2C(=O)c3cccc4c([N+](=O)[O-])ccc(c34)C2=O)s1	11	67*	-22	36	85*	64*	·	tim23-1 confirm=68*
O=C(NC1CCCCCC1)c1ccc([N+](=O)[O-])s1	·	63*	·	29	57*	50*	·	tim23-1 confirm=48*
O=C(OCc1nnc(-c2ccc(Cl)cc2)o1)c1ccncc1	-1	23	0	-1	9	·	·
Nc1ccc(Br)c2cccnc12	·	-7	-1	15	24	·	·
COc1ccc(Cc2nn3c(-c4ccccc4OC)nnc3s2)cc1	-20	-5	7	-31	-13	·	·
O=C(O)C1CC(c2ccccc2)=Nc2ccccc2S1 (centres undefined)	4	45	-23	-1	4	·	·
Cc1ccc(OCCC(=O)NNC(=O)c2cc(C)oc2C)cc1	·	14	-1	0	6	·	·
O=C(Nc1cccc(S(=O)(=O)N2CCOCC2)c1)c1cc(S(=O)(=O)N2CCOCC2)c(Cl)cc1Cl	19	·	·	·	·	·	·
C/C(CC(C)(C)C1CCCCC1)=N\NC(N)=S	-190	78*	143	55*	69*	70*	73*	tim23-1 confirm=64*
O=c1[nH]nnc2c1cnn2-c1ccccc1	31	·	·	·	·	·	·
CCOc1cccc(NCc2cc3c(C(C)(C)C)nn(-c4ccccc4)c3[nH]c2=O)c1	-12	68*	-3	42*	50*	42*	25	tim23-1 confirm=65*
COc1ccc2cc(/C=C/C(=O)c3ccco3)c(Cl)nc2c1	·	52*	·	46*	45*	38*	16	tim23-1 confirm=48*
COc1ccc(-n2c(=S)[nH]c3ccccc3c2=S)cc1	-9	16	-16	26	6	·	·
COc1ccc(NC(=O)c2ccc([N+](=O)[O-])o2)cc1	-3	59*	226	41*	64*	45*	43*	tim23-1 confirm=58*
CCN1CCN(c2nc3sc4c(c3c3ncnn23)CC(C)CC4)CC1 (centres undefined)	-2	24	3	12	21	·	·
Cn1c(=O)c2c(nc(CN3CCN(Cc4ccccc4)CC3)n2Cc2cccc(Cl)c2)n(C)c1=O	10	17	-2	9	18	·	·
CC1CN=C(c2ccccc2)O1 (centres undefined)	-20	·	·	·	·	·	·
